A short description of assay [1]: CCTE_Mundy_HCI_Cortical_NOG_NeuriteCount: CCTE's Neurite Outgrowth Assay in rat cortical cells for Neurite Count, Mundy Lab (AID 2284212).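 Further: cells fixed about two days after chemical exposure began.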 A digest of the protocol: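 Rat cortical primary cells; compound added 2 h post-plating, 1/10 dilution of working solution. Anti-betaIII-tubulin/AF488 ICC; ArrayScan neurite count vs DMSO.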
Assay [2] is described as follows: CCTE_Mundy_HCI_Cortical_NOG_NeuriteLength: CCTE's Neurite Outgrowth Assay in rat cortical cells for Neurite Length, Mundy Lab (AID 2284213). A digest of the protocol:
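First, rat primary cortical cells were plated and, 2 h later, given test chemical as a 1/10 dilution. Finally, βIII-tubulin immunostaining enabled automated imaging of neurite length.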

Assay [3] is described as follows: CCTE_Mundy_HCI_Cortical_Synap_Neur_Matur_NeuriteLength: CCTE's Synaptogenesis and Neurite Maturation Assay in rat cortical cells for Neurite Length, Mundy Lab (AID 2284214). The gist of the method:
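Neurite length quantified by automated high-content imaging of MAP2, synaptophysin and Hoechst staining. Rat cortical cells received chemical from DIV 7 to DIV 12 […], glial growth arrested by AraC at DIV 5; DMSO baseline.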

Assay [4] in a line: CCTE_Mundy_HCI_Cortical_Synap_Neur_Matur_NeuriteSpotCountPerNeuron: CCTE's Synaptogenesis and Neurite Maturation Assay in rat cortical cells for Neurite Spot Count per Neuron Count, Mundy Lab (AID 2284215). A digest of the protocol: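 High-content imaging counts synaptophysin puncta along MAP2-labelled neurites per neuron after chemical exposure of rat cortical cells from DIV 7 to termination at DIV 12 (AraC added DIV 5). Loss of signal relative to DMSO.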

Assay [5] in a line: TAMU_PeakParms_SingleDonor1434_Chronotropy: Texas A&M University (TAMU) 1.5-hr Human Induced Pluripotent Stem Cell (iPSC)-derived Cardiomyocytes Calcium (Ca+2) Flux Assay for Cardiotoxicity: Chronotropy (changes in peak frequency) (AID 2284217). The note with it: actives raise or lower the signal. The gist of the method: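 iPSC-CMs, donor 1434; 4 conc (0.2–100 uM), 0.5% v/v DMSO, 90 min, 37C/5% CO2; Ca2+ flux fluorescence → peak.freq.avg; peak.freq.avg = 0 dropped; bidirectional fit vs DMSO; EC05 POD.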

Assay [6] in a line: CCTE_Mundy_HCI_Cortical_Synap_Neur_Matur_SynapseCount: CCTE's Synaptogenesis and Neurite Maturation Assay in rat cortical cells for Synapse Count, Mundy Lab (AID 2284218). The gist of the method: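 High-content imaging of synaptophysin puncta per MAP2-positive neuron (Hoechst nuclei) in rat cortical cells exposed DIV 7–12 after glial arrest with AraC at DIV 5; decrease relative to DMSO scored.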

A short description of assay [7]: CCTE_Mundy_HCI_hN2_NOG_NeuriteCount: CCTE's Neurite Outgrowth Assay in human hN2 cells for Neurite Count, Mundy Lab (AID 2284219; active means hit-call score of the fitted dose curve at least 0.9, where 1 is the maximum). The gist of the method:
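In this morphology assay, hNP1-derived neurons received test chemical 2 h post-plating and were fixed two days later in warm paraformaldehyde/sucrose containing Hoechst 33342. Neurites, labelled by rabbit anti-βIII-tubulin (1:800) and Alexa Fluor-488 (1:500), were counted automatically.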

A short description of assay [8]: CCTE_Mundy_HCI_hN2_NOG_NeuriteLength: CCTE's Neurite Outgrowth Assay in human hN2 cells for Neurite Length, Mundy Lab (AID 2284220; active means hit-call score of the fitted dose curve at least 0.9, where 1 is the maximum). A digest of the protocol:
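Plate hNP1-derived neurons, then add chemical 2 h later as a 1/10 dilution. Stain with anti-βIII-tubulin then Alexa Fluor-488 secondary, and image automatically to measure neurite length.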

The nature of assay [9]: CCTE_Mundy_HCI_Cortical_Synap_Neur_Matur_NeuriteCount: CCTE's Synaptogenesis and Neurite Maturation Assay in rat cortical cells for Neurite Count, Mundy Lab (AID 2284222).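 Further: exposure from day 7 to day 12 in vitro with readout at day 12.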 The gist of the method:
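Primary rat cortical cells were plated, treated with AraC at DIV 5, then exposed to chemicals from DIV 7 through DIV 12. After fixation and immunostaining for MAP2 and synaptophysin, imaging quantified neurites, with DMSO as the negative control.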

Assay [10] is described as follows: CCTE_Mundy_HCI_Cortical_Synap_Neur_Matur_CellBodySpotCount: CCTE's Synaptogenesis and Neurite Maturation Assay in rat cortical cells for Cell Body Spot Count, Mundy Lab (AID 2284223). A digest of the protocol: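 High-content imaging counts synaptophysin puncta on neuronal cell bodies per neuron after MAP2/synaptophysin immunostaining. Rat primary cortical cells, glia arrested with AraC at DIV 5, were exposed DIV 7–12; signal decrease measured against DMSO.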

The nature of assay [11]: TAMU_PeakParms_SingleDonor1434_QT: Texas A&M University (TAMU) 1.5-hr Human Induced Pluripotent Stem Cell (iPSC)-derived Cardiomyocytes Calcium (Ca+2) Flux Assay for Cardiotoxicity: QT (decay-rise ratio) (AID 2284235; active means hit-call score of the fitted dose curve at least 0.9, where 1 is the maximum). The gist of the method:
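Decay/rise ratio of calcium-flux fluorescence scored after 90 min exposure (37C) of donor 1434 iPSC cardiomyocytes to 0.2–100 uM (0.5% DMSO). Beat-cessation and severe-notch points removed; POD is EC05, a 5% rise over DMSO.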

Assay [12] can be described thus: TAMU_HCS_1.5hr_SingleDonor1434_Cytotoxicity: Cytotoxicity Assessment using High-content Screening (HCS) Fluorescent Imaging for the Texas A&M University (TAMU) 1.5-hr Human Induced Pluripotent Stem Cell (iPSC)-derived Cardiotoxicity Assay (AID 2284234; active means hit-call score of the fitted dose curve at least 0.9, where 1 is the maximum). A digest of the protocol: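 Nuclear counts from Hoechst 33342 imaging define cytotoxicity here, with EC10 (10% cell-count loss relative to DMSO) as point of departure. iPSC cardiomyocytes received 0.2-100 uM test chemical in 0.5% DMSO for 1.5 h at 37 C.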

Assay [13] is described as follows: CCTE_Mundy_HCI_hN2_NOG_NeuronCount: CCTE's Neurite Outgrowth Assay in human hN2 cells for Neuron Count, Mundy Lab (AID 2284221; active means hit-call score of the fitted dose curve at least 0.9, where 1 is the maximum). A digest of the protocol:
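Read-out is the number of betaIII-tubulin-positive neurons imaged by automated high-content analysis, with DMSO as negative control.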

Assay [14] can be described thus: BSK_BT_PBMCCytotoxicity: PBMC Cytotoxicity Assessment in the BioMAP Diversity Plus: BT Assay (AID 2284225).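 Further: PBMC viability measured by Alamar Blue dye reduction fluorescence.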 The note with it: primary human B cells with PBMC. The gist of the method:
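Viability by Alamar Blue reduction (6 h, ex/em 546/580 nm) after 90 h culture of SEB/TSST-1-activated PBMC (20 ng/mL each) given compound 1 h before activation. DMSO served as baseline for curve fitting.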

Read-out in assay [15]: Secreted IgG (sIgG), gene 3500
The assay can be described thus: BSK_BT_sIgG: BioMAP Diversity Plus: BT Assay for Secreted IgG (sIgG) Biomarker Activity (AID 2284226). The note with it: primary human B cells with PBMC. A digest of the protocol:
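ELISA quantitation of secreted IgG from human B cells co-cultured with PBMC, sampled 24 h post-dosing. Values fitted relative to DMSO vehicle as baseline, positive fitting direction.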

Assay [16] in a line: BSK_BT_Bcell_Proliferation: Viability Assessment in the BioMAP Diversity Plus: BT Assay for B cell Proliferation (AID 2284227). The note with it: primary human B cells with PBMC. The gist of the method:
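Read-out is absorbance at 560 nm from sulforhodamine B staining of total protein, reflecting relative cell numbers in a human B cell and PBMC co-culture after 72 h of chemical exposure. Values were referenced to DMSO.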

Read-out in assay [17]: Interleukin 6 (IL6), IL6 (gene 3569)
The assay can be described thus: BSK_BT_xIL6: BioMAP Diversity Plus: BT Assay for Interleukin 6 (IL6) Biomarker Activity (AID 2284228). The note with it: primary human B cells with PBMC. The gist of the method:
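Secreted IL-6 in the primary human B cell plus PBMC system, measured by Luminex at 24 h post-chemical, DMSO as baseline. Alamar Blue viability: 75,000 cells/well, chemical 1 h before SEB/TSST-1 (20 ng/mL each), 90 h, then 6 h dye.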

Read-out in assay [18]: Interleukin 17A (IL17A), IL17A (gene 3605)
Put plainly: BSK_BT_xIL17A: BioMAP Diversity Plus: BT Assay for Interleukin 17A (IL17A) Biomarker Activity (AID 2284229). The note with it: primary human B cells with PBMC. The gist of the method:
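Luminex xMAP quantification of secreted IL-17A after 24 h chemical exposure of a primary human B cell/PBMC co-culture. Signal increases fitted relative to DMSO negative control.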

Read-out in assay [19]: Tumor necrosis factor (Homo sapiens) (UniProt P01375)
Put plainly: BSK_BT_xTNFa: BioMAP Diversity Plus: BT Assay for Tumor necrosis factor alpha (TNF-alpha) Biomarker Activity (AID 2284230). The note with it: primary human B cells with PBMC. A digest of the protocol: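 Human primary co-culture of B cells and peripheral blood mononuclear cells; TNF-alpha in supernatant, 24 h post-dose, Luminex multiplex; DMSO = baseline.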

Read-out in assay [20]: Vascular cell adhesion molecule 1 (VCAM1), VCAM1 (gene 7412)
The assay can be described thus: BSK_MyoF_VCAM1: BioMAP Diversity Plus: MyoF Assay for Vascular cell adhesion molecule 1 (VCAM1) Biomarker Activity (AID 2284231). The note with it: primary human lung fibroblasts. The gist of the method: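 ELISA readout of VCAM-1 on human lung fibroblast cultures 24 hours after dosing, analyzed for signal gain relative to DMSO. Overt cytotoxicity was checked by sulforhodamine B total-protein staining in parallel cultures.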

The text below walks through data of PubChem BioAssay (EPA / NIEHS).

Several values for one entry are separate records, joined by “and”; a condition that tells them apart may be missing. Equal entries are not always repeated. Records with an inconclusive call do not appear. Some compounds were tested as several samples or in several runs, with calls that do not always agree. Activity calls are given as the source filed them. How the source made its calls, unless noted: active means hit-call score of the fitted dose curve at least 0.9, where 1 is the maximum; inactive means score below 0.9.

Sequence of Tumor necrosis factor (Homo sapiens) (P01375 whole entry, looked up): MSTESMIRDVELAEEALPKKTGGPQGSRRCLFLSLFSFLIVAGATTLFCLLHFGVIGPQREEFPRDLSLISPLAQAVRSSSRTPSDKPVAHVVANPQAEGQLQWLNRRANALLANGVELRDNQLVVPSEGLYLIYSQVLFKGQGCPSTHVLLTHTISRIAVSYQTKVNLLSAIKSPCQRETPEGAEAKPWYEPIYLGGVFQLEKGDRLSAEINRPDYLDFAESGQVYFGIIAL

Regarding `NC(=O)NO`, the result in [1], in [2], in assay [3], in assay [4], in [5] and in [6] was inactive. The result in assay [7], in assay [8], in assay [9], in [10] and in assay [11] was inactive.
As to `CCCCCCc1ccc(O)cc1O`, the result in assay [5] and in assay [11] was inactive. The AC50 (as a rule, the midpoint of the concentration-response curve, whichever way the signal moves) in [12] is 50 µM (active).
Regarding `Cn1c(=O)c2c(ncn2C)n(C)c1=O`, the compound was called inactive in assay [1], in assay [2], in [3], in [4], in assay [6] and in assay [7]. Moreover, the result in [8], in assay [13], in assay [9] and in assay [10] was inactive.
Regarding `O=C1CCC(N2C(=O)c3ccccc3C2=O)C(=O)N1` (stereo not given), the compound was classed as inactive in assay [1], in assay [3], in assay [4], in assay [5], in assay [6] and in [8]. Further, the result in assay [13], in assay [9] and in assay [10] was inactive.
Regarding `CC[C@H]1OC(=O)[C@H](C)[C@@H](O[C@H]2C[C@@](C)(OC)[C@@H](O)[C@H](C)O2)[C@H](C)[C@@H](O[C@@H]2O[C@H](C)C[C@H](N(C)C)[C@H]2O)[C@](C)(O)C[C@@H](C)C(=O)[C@H](C)[C@@H](O)[C@]1(C)O`, the compound was classed as inactive in assay [1], in assay [2], in assay [3], in assay [4], in assay [6] and in [9]. Further, in assay [10], the call was inactive.
As for `O=P(OC(CCl)CCl)(OC(CCl)CCl)OC(CCl)CCl`, the compound was called inactive in assay [1], in assay [2], in [3], in assay [9] and in [10]. In addition, the AC50 in [4] and in assay [6] was 2.98 µM (active) throughout.
`Cn1cnc([N+](=O)[O-])c1Sc1ncnc2nc[nH]c12`: the AC50 in [14] was 8.01 µM (active); in [15], 206 nM (active) and 716 nM (active); in assay [16], 10.5 µM (active) and 5.28 µM (active); in assay [17], 8.87 µM (active) and 12.6 µM (active); in assay [18], 12.6 µM (active) and 10.3 µM (active); in assay [19], 12.6 µM (active). Moreover, the result in assay [14] and in assay [20] was inactive.
